Each sequence was assayed against NDUFAB1 (assay: pooled miR-30 sensor sort-seq; sequence = guide strand). Details: shRNA.
Further: reference of the scale not given here.

Row | Sequence | sensor-assay potency score (higher = more potent)
1 | ACAACTGTGTAACTCTACCAGG | -1.08
2 | TACAATTTAAATACAAGTCCAT | 0.341
3 | TACAATTTCTTGTGGACACATT | -0.835
4 | TTACTGAAAGCTTCTCTGGGTC | 0.337
5 | TACGTAAAGAACACGGTCCTGG | 0.0334
6 | TGTAATCTACAATTTCTTGTGG | 0.132
7 | TTCTTGTGGACACATTAACTTT | -1.46
8 | AAGTCCATCAGAATCACTCTGT | 0.545

The sequences below were run against NDUFC1 in the same assay as above. Details: shRNA.

Row | Sequence | sensor-assay potency score (higher = more potent)
9 | TTTGATGAGATAGATCCACAAG | -1.07
10 | TTTGATCGCACTGAAGGGCCGC | -0.255
11 | TTCATTGTGTTGTTTGATGAGA | -0.384
12 | TAGATCCACAAGAAGACAGTGG | 0.0941
13 | TAGAACTTTGATCGCACTGAAG | -1.43
14 | TTTTGTACTCTAAAATATCTTC | -0.163
15 | TATATATTCACATATAACTTTT | -0.874
16 | TTTACAACTCAACAGATGGTGA | -0.815
17 | TTGTTTGATGAGATAGATCCAC | -0.545
18 | TTGTACTCTAAAATATCTTCAT | -0.343
19 | TTGATCGCACTGAAGGGCCGCT | -0.209
20 | TAAAATATCTTCATTGTGTTGT | 1.09

Each sequence was assayed against NEBL in the same assay as above. Details: shRNA.

Row | Sequence | sensor-assay potency score (higher = more potent)
21 | TAGCTGTGAAGTCAGACCCTAA | -1.2
22 | TTCAGGTGTATCTGCCACCGTG | -0.9
23 | TTTATGCCAATACTTATCCAGG | -1.28
24 | TAGATTTGGTGAATGCTGCATT | 0.277
25 | TTCATGTTGAGTGCCATCTTGC | -0.598
26 | TTGAATCTACATGACATGCAAC | -0.738
27 | TTGTCTTAAAAGTATCTTCTAT | -0.254
28 | ATCTCTTTTGTACTTGACCTGA | -0.797
29 | TTTGTACTTGACCTGACTCTGC | -0.0804
30 | TTCAATAATAGGAACGCGCAGT | -0.234
31 | TACATGGCTCGGTAGGTCCTTA | -0.857
32 | TTATTTGGTCCTGACATTCTGT | -0.142

What follows are sequences tested against NEFH in the same assay as above. Details: shRNA.

Row | Sequence | sensor-assay potency score (higher = more potent)
33 | TTCGACAGCAGGTTCCTTCTTC | 0.393
34 | TTGGTGTCTTTTTTCTCCGGTG | -0.602
35 | TTTTTTCTTATCTTCAGCCTCT | 0.587
36 | TTTGGGTTTAGCGTCTTCCTTC | -0.21
37 | TTTTCTTATCTTCAGCCTCTTC | -0.582
38 | TATCTCTATATCCAGAGCCATC | -1.97
39 | TTGGCTTCTTCCTTCACTGGGG | 0.0706
40 | TCTCTTGCTAACATATTGCTAA | -0.697

From the OligoGym collection
